Compound activity (PubChem BioAssay)
This is a sample that favours compounds with a hit; in the whole collection about 12% have one here.
BAZ2B block – blocks human BAZ2B. Potency, µM (highest dose often 114 µM), for the others: at the top dose activity change, negative = inhibition, usual class: inhibitors. 4.4% of 360,000 active. Q9UIF8. AlphaScreen BAZ2B-H3K14Ac peptide displacement; also: % is scaled to controls: 0 for no effect and ±100 for the full control effect; nearly all actives have a fitted effect of over 60% in size
Target sequence (Q9UIF8 whole entry, looked up): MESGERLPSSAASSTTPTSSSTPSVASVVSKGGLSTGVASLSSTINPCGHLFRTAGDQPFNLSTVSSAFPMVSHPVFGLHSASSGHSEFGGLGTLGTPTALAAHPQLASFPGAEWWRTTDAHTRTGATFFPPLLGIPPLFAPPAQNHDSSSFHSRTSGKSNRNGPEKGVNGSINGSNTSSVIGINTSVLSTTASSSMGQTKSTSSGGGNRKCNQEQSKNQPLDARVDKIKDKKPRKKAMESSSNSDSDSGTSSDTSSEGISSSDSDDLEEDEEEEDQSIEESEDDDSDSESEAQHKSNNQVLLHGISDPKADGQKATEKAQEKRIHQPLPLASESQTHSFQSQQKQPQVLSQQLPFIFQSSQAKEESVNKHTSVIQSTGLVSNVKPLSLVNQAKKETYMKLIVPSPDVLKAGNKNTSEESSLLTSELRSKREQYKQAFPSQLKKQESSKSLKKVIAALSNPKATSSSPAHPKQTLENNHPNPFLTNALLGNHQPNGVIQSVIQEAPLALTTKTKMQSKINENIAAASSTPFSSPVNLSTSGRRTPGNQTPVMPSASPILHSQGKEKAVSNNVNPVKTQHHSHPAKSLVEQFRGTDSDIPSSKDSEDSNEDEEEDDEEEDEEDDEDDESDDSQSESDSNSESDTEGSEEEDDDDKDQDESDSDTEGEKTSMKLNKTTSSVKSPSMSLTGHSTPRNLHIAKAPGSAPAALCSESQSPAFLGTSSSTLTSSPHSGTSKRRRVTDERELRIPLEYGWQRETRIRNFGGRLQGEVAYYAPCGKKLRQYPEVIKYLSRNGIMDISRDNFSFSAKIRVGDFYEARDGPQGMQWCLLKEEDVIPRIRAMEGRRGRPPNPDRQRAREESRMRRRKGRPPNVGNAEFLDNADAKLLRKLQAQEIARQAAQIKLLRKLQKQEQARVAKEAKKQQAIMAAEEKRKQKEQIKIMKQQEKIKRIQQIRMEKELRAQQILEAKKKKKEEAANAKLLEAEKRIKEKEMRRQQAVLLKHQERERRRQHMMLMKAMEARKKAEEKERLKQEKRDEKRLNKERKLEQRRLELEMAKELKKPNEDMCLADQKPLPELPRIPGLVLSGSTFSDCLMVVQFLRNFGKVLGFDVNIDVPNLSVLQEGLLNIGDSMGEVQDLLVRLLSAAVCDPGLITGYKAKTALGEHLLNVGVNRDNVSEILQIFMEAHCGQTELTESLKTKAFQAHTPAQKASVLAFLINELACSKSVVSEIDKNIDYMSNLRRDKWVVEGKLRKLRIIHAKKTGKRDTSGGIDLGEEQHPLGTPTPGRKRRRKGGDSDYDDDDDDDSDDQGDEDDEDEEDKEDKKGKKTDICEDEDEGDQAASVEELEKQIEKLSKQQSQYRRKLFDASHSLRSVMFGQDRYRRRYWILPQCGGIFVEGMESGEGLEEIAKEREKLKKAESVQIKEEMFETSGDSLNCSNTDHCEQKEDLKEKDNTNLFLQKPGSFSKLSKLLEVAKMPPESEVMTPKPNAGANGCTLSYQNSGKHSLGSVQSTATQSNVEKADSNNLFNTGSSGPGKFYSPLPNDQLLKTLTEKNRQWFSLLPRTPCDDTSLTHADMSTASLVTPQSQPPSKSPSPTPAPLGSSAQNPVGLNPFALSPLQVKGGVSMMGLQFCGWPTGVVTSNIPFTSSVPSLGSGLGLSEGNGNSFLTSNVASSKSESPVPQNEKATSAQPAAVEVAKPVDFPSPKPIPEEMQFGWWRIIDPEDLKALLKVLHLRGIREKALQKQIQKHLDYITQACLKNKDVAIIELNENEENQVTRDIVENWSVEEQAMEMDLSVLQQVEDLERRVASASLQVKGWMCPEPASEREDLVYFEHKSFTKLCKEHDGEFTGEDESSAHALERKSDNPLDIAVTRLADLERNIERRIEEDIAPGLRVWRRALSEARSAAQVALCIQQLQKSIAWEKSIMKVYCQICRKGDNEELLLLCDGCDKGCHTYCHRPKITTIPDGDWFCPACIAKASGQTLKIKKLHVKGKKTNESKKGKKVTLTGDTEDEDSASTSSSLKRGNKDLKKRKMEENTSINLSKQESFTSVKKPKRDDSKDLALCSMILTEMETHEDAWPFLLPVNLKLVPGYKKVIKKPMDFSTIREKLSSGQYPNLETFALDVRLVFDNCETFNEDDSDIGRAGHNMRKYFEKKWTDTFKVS
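Complex of BAZ2B and biotin-H3K14Ac (50 nM apiece) forms over 30 min at RT, then faces library compounds up to 110 uM for another 30 min; AlphaScreen beads added, 20 min dark incubation, luminescence read.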
JMJD2A Tudor inh – JMJD2A Tudor domain (human) inhibition | AlphaScreen JMJD2A-Tudor / H3K4me3 peptide binding | Potency, µM (highest dose often 114 µM), for inactives: top-dose activity change, negative = inhibition, most hits filed as inhibitors | O75164 | 4.4% of 390,000 active; also: % is scaled to controls: 0 for no effect and ±100 for the full control effect; nearly all actives have a fitted effect of over 50% in size
PLK1 PBD inh – PLK1 (human) polo-box domain binding inhibition; Potency, µM, for the others: max response, negative = inhibition, usual class: inhibitors; AID 720504; 2.8% of 360,000 active; Plk1 PBD binding of FITC phosphopeptide, fluorescence polarization; P53350; also: series mostly up to about 57 µM; % is scaled to controls: 0 for no effect and ±100 for the full control effect; nearly all actives have a fitted effect of over 65% in size
G9a block – inhibitors of human histone lysine methyltransferase G9a; Potency, µM (doses to about 102 µM), inactives show top-dose activity, negative = inhibition, actives largely listed as inhibitors; G9a H3K9 monomethylation, AlphaScreen, 2 h; Q96KQ7; AID 504332; 8.8% of 350,000 active; also: % is scaled to controls: 0 for no effect and ±100 for the full control effect; nearly all actives have a fitted effect of over 75% in size
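AlphaScreen read-out: biotin-H3K9 peptide (500 nM) methylation by 20 nM enzyme with 20 uM SAM, 2 h at room temperature after 15 min compound preincubation; anti-monomethyl H3K9 antibody plus donor/acceptor beads, 10 min dark.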
HP1b binding inh – HP1-beta chromodomain-methylated histone interaction inhibition. 0.56% of 390,000 active. Potency, µM (highest dose often 114 µM), for inactives: top-dose activity change, negative = inhibition, usual class: inhibitors. AlphaScreen HP1-beta / biotin-H3K9me3 peptide binding. AID 540317. P83916; also: nearly all actives have a fitted effect of over 70% in size
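HP1-beta protein (50 nM final) preincubated 30 min at room temperature with biotinylated H3(1-18)K9me3 peptide (50 nM) in PBS pH 7.4, 0.01% Tween-20, then compound added for 30 min. AlphaScreen streptavidin donor/nickel chelate acceptor beads (10 ug/mL final), 30 min dark, luminescence read.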
Sfp PPTase inh – Sfp phosphopantetheinyl transferase inhibition; Biochemical Sfp PPTase activity, qHTS; Potency, µM, for inactives: largest response in the series, negative = inhibition, hits mostly inhibitors; 3.5% of 310,000 active; AID 1490;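 also: the enzyme is Sfp with the accession as filed and its product quenches rhodamine fluorescence; 0% = enzyme reaction without inhibitor and -100% = no enzyme wells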
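With Hepes-Na pH 7.6 buffer containing 10 mM MgCl2, Sfp (15 nM) modified BHQ-2-YbbR (12.5 uM) using rhodamine-CoA (5 uM). Two reads 30 minutes apart at 525/598 nm yielded each well's rate.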
Starred values were filed as active, the others as inactive; ? = inconclusive; . = no result shown; [ ] = dose if it differs, or a comment. Calls follow the shape of the dose curve; as a rule, active = well fitted curve in the direction sought with a large enough effect; inconclusive = small, poorly fitted or top-dose-only effect, or another doubt; inactive = no such curve, though single readings can be large; an effect the other way counts as inactive or inconclusive. Potency is read from the fitted curve at half-maximal effect.

SMILES	BAZ2B block	JMJD2A Tudor inh	PLK1 PBD inh	G9a block	HP1b binding inh	Sfp PPTase inh
CC(C)CCN(C(=O)c1cc(=O)[nH]c2ccccc12)c1c(N)n(Cc2ccccc2)c(=O)[nH]c1=O	8%	-9%	-11%	?	51%	.
CC(C)c1cccc2nc3c(c(C(C)(C)C)c12)Cn1c-3cccc1=O	.	.	.	.	.	1%
COc1cc2ccccc2cc1C(=O)Nc1cccc(-c2nc3cc(C)c(C)cc3o2)c1	-2%	-15%	.	?	3%	.
CCn1c(=O)n(CC)c2cc(N3CCCC3)c(NC(=O)c3ccccc3F)cc21	?	56µM*	24µM*	40µM*	?	-16%
CC(c1ccncn1)N(C)Cc1nc(-c2ccc(C(F)(F)F)cc2)no1 (centres undefined)	39%	5%	1%	15%	40%	14%
COc1ccccc1OCCNc1cc(N2CCCCC2)ccc1[N+](=O)[O-]	?	?	3%	?	?	-5%
Cc1onc(C(=O)Nc2c(C)n(C)n(-c3ccccc3)c2=O)c1[N+](=O)[O-]	?	-18%	-10%	.	-9%	79µM*
CC(NC(=O)CCCCCCN1C(=O)c2ccccc2C1=O)c1ccc2c(c1)CCCC2 (centres undefined)	-2%	3%	3%	32%[59 µM]	48%	9%
COc1ccccc1NS(=O)(=O)c1cc(NC(=O)c2cccc(S(=O)(=O)N(C)C)c2)ccc1N1CCOCC1	4%	-21%	-16%	18µM*	41%	.
O=C(CN1CCCc2ccccc21)N1CCc2ccccc21	?	-14%	5%	?	31%	5%
Cc1c(NC(=O)Nc2ccc(C(C)(C)C)cc2)c(=O)n(-c2ccccc2)n1C	-22%	?	-1%	-8%[2.33 µM]	1%	11%
CCOC(=O)c1ccc2c(c1)C1C=CCC1C(C(=O)O)N2 (centres undefined)	6.3µM*	.	.	3.2µM*	.	?
COc1ccc(NC(=O)C2CCC(CNS(=O)(=O)c3cccc4nsnc34)CC2)cc1OC (centres undefined)	-7%	-5%	.	-28%[59 µM]	15%	.
COc1cnc(-c2ccccn2)nc1Oc1ccc(F)cc1F	40µM*	-32%	0%	5%	44%	11%
O=C(NC1CCCCC1)C(=S)N1CCOCC1	-7%	-3%	24µM*	?	-2%	50µM*
Cc1ccc(NS(=O)(=O)c2cc(NC(=O)C(C)Oc3ccccc3)ccc2C)c(C)c1 (centres undefined)	-36%	-25%	-10%	14%[59 µM]	26%	-16%
CNC(=O)c1sccc1Oc1ccc(F)cc1[N+](=O)[O-]	?	-19%	27µM*	-3%	-18%	-6%
COc1ccc(NC2=Nc3cccc4cccc2c34)cc1OC	-39%[57.1 µM]	?	2%	?	-18%	-18%
COC(=O)c1cc2oc3ccccc3c2n1Cc1nc(-c2ccc(OC)cc2)oc1C	-1%	-16%	.	-10%[59 µM]	25%	.
N#CC1=C(N)NC(SCC(=O)O)=C(C#N)C12CCCC2	10%	-14%	-14%	35µM*	9%	56µM*
O=C(NNS(=O)(=O)c1ccc2ccccc2c1)c1cc(-c2ccccn2)nc2ccccc12	9%	-33%	?	79µM*	-10%	-13%
COc1ccccc1-c1noc(CCC(=O)Nc2ccccc2Cl)n1	38%	-22%	-11%	2.8µM*	18%	10µM*
CCOc1ccc(NC(=S)NC(=O)c2c(Br)cnn2C)c([N+](=O)[O-])c1	?	?	-13%	28µM*	?	-6%
COc1ccccc1CC(=O)Nc1ccc2nc(Nc3cccc(Cl)c3)cc(C)c2c1	3%	-6%	.	29%[59 µM]	51%	.
CCOc1ccccc1NC(=O)C1CCN(S(=O)(=O)Cc2ccccc2)CC1	53%	33%	.	15%[59 µM]	107%	.
SMILES	BAZ2B block	JMJD2A Tudor inh	PLK1 PBD inh	G9a block	HP1b binding inh	Sfp PPTase inh
COc1cccc(C(O)c2nc(-c3cnn(C)c3)cs2)c1 (centres undefined)	.	.	-1%	.	.	.
O=C(O)c1cc(N/N=C/c2cccs2)ccc1Cl	?	.	.	?	.	2%
Cc1cccc(-n2ccnc2SCC(=O)Nc2cccc(S(=O)(=O)NC3=NCCC3)c2)c1C	-12%	-23%	-19%	40µM*	14%	.
COc1cc(NS(=O)(=O)c2ccc(C(=O)O)cc2)c2nc(C)ccc2c1	.	-7%	.	.	46%	.
C=C(C)C1CC=C(CN2CCC(C(=O)OCC)CC2)CC1 (centres undefined)	-25%	2.5µM*	-6%	?	?	-2%
CN1Cc2sccc2C(c2ccc(O)c(O)c2)C1 (centres undefined)	.	.	.	8.4µM*	.	.
COCCn1c(C)cc(C(=O)CSc2nncn2-c2ccccc2)c1C	-33%	-20%	-6%	50µM*	14%	9%
CS(=O)(=O)c1ncc(Cl)c(C(=O)Nc2ccc3ccccc3c2)n1	-36%	3%	9.5µM*	10µM*	41%	13µM*
CCCOc1ccc(-c2cccc(NS(=O)(=O)c3cc(OC)ccc3OC)c2)nn1	-4%	-24%	.	7.9µM*	-24%[57 µM]	.
CCN1CCN(c2cc(C)c3cc(NC(=S)N4CCCC(C)C4)ccc3n2)CC1 (centres undefined)	-29%	?	-6%	45µM*	-22%	8%
O=S(=O)(c1ccccc1)c1ccc(N2CCCCCC2)cc1	0%	7%	0%	-7%[0.501 µM]	36%	-1%
COc1cc(CNCc2cccc(OC)c2OC)cc(OC)c1	50%	25µM*	-1%	34%[0.501 µM]	?	-1%
COc1ccc(CN(Cc2ccccc2)S(=O)(=O)c2ccccc2)cc1COc1ccc(NC(C)=O)cc1	.	-31%	.	.	.	.
COc1ccc(-c2cn3c(C)c(C(=O)NCCN4CCOCC4)sc3n2)cc1	?	?	-4%	40µM*	1%	-15%
CC1=NN(C(N)=S)C(=O)C1N=Nc1ccccc1C(=O)O (centres undefined)	-14%	1%	-7%	6%	46%	10%
S=c1[nH]nc(-c2ccco2)n1/N=C/c1ccccc1Cl	1%	32µM*	-4%	1.4µM*	22%	?
O=C(CSc1ncccn1)NC(=O)Nc1ccc2c(c1)OCCO2	-16%	-1%	-2%	45µM*	46%	5%
CC[C@H](C)[C@H](NC(=O)[C@H](Cc1ccc(O)cc1)NC(=O)[C@@H]1CCCN1C(=O)[C@@H](N)CCCN=C(N)N)C(=O)N[C@@H](CC(C)C)C(=O)O	.	.	.	.	.	24%
CN1CCN(NC(=O)c2cn(-c3ccccc3)nc2-c2ccc(OC(F)F)cc2)CC1	-29%	-22%	-5%	79µM*	25%	8%
CC1(C(=O)NS(=O)(=O)c2ccccc2)CCN1C(=O)CC1CC1 (centres undefined)	.	.	6%	.	.	.
COc1ccc(/C=N/NC(=O)C2c3ccccc3-c3ccccc32)cc1	-4%	-19%	-11%	45µM*	29%	6%
Cc1cc(C)n(-c2ccc([N+](=O)[O-])cc2-c2nn[nH]n2)n1	?	-28%	3%	?	28%	79µM*
COc1ccccc1-c1noc(CCC(=O)Nc2cccc(C)c2)n1	-5%	-9%	-12%	35µM*	34%	?
CC(=O)c1c(C)oc2ccc(NS(=O)(=O)c3ccc(C)cc3)cc12	7%	-6%	-3%	26%[59 µM]	13%	1%
CCN(CC)CCNC(=O)c1ccc(NC(=O)c2ccc(Cl)c(S(=O)(=O)Nc3ccccc3OC)c2)cc1	-28%	.	.	50µM*	.	-9%
CC(=O)c1ccc(NS(=O)(=O)c2ccc3ccccc3c2)cc1	-6%	-16%	-7%	5%[59 µM]	-6%	27%
CCOCCCNc1nc(=S)[nH]c2cc(OC)c(OC)cc12	?	?	-11%	35µM*	25%	-3%
